The entries come from a sample that favours hits as a whole.
12-LOX inh – Primary qHTS assay for inhibitors of human arachidonate 12S-lipoxygenase (ALOX12): Round 2. Polyunsaturated fatty acid lipoxygenase ALOX12 (Homo sapiens), P18054. purified 12hLO, xylenol orange hydroperoxide absorbance. Potency, µM (top dose mostly 108 µM), without a hit: top-dose activity change, negative = inhibition, most hits filed as inhibitors. 1.1% of 580,000 active. AID 1671190, 2021; further: on the % scale 0 is the no-effect control and ±100 the full control effect
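Purified human 12hLO at 150 nM in 25 mM Hepes, 0.01% Triton X-100, pH 7.0, preincubated 15 min at room temperature with compound. Reaction started with 40 uM arachidonic acid, 30 min at room temperature. Hydroperoxide measured by Fe-xylenol orange, 573/405 nm absorbance ratio.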
G9a inh – qHTS Assay for Inhibitors of Histone Lysine Methyltransferase G9a | Potency, µM (series often up to 102 µM), for the others: at the highest dose activity, negative = inhibition, usual class: inhibitors | Histone-lysine N-methyltransferase EHMT2 (Homo sapiens), Q96KQ7 | 8.8% of 350,000 active | G9a H3K9 monomethylation, AlphaScreen, 2 h; further: on the % scale 0 is the no-effect control and ±100 the full control effect; nearly all actives have a fitted effect of over 75% in size
Target sequence (Q96KQ7 913-1193 limits assumed): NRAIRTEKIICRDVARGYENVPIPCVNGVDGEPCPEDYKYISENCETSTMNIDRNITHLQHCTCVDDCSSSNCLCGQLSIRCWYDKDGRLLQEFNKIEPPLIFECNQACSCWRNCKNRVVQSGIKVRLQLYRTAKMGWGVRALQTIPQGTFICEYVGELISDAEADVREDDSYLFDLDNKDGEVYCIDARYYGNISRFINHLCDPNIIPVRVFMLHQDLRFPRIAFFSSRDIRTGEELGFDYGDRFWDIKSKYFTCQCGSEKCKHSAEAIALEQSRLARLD
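Chemiluminescent proximity detection of H3K9 monomethylation, read after 10 min bead incubation in the dark. Reaction: 20 nM G9a, 500 nM biotin-H3K9 peptide, 20 uM SAM cofactor, 2 h, room temperature, following 15 min enzyme-compound preincubation.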
Glioma ERSR ind – qHTS for Inducers of the Endoplasmic Reticulum Stress Response (ERSR) in Human Glioma: qHTS; U87-MG GRP78 promoter luciferase reporter, 16 h; Potency, µM, for the others: at the top dose activation, most hits filed as activators; 0.02% of 420,000 active; AID 602332, 2012; further: series mostly up to about 76 µM; % of control where 0% means no effect; nearly all actives have a fitted effect of over 35% in size
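Stably transfected U87-MG glioma cells carrying a GRP78-based luciferase sensor; 16 h compound incubation. Luminescence end-point read 10 min after Bright-Glo addition at room temperature.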
VDR inhibitor – Inhibitors of the vitamin D receptor (VDR): qHTS. Vitamin D3 receptor (Homo sapiens), P11473. VDR-SRC2-3 peptide fluorescence polarization, 2 h. Potency, µM, without a hit: max response, negative = inhibition, hits mostly inhibitors. 0.93% of 400,000 active. AID 504847, 2011; further: on the % scale 0 is the no-effect control and ±100 the full control effect
Target sequence (P11473 whole entry, looked up): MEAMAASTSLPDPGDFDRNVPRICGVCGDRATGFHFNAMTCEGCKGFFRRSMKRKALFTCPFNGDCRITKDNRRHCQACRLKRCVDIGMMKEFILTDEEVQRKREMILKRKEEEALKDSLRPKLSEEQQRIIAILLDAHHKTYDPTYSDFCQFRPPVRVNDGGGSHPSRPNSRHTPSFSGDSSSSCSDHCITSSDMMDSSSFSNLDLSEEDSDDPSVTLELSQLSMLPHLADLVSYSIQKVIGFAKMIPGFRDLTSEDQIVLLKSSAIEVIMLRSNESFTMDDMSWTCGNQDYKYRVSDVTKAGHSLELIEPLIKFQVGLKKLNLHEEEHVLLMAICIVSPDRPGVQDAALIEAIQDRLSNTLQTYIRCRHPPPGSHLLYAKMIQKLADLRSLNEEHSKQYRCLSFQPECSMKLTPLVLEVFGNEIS
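Signal is fluorescence polarization, reporting how far test compounds block the interaction of VDR with the SRC2-3 coregulator peptide after a 2 h room-temperature incubation.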
Sfp PPTase inh – qHTS Assay for Inhibitors of Bacillus subtilis Sfp phosphopantetheinyl transferase (PPTase); Biochemical Sfp PPTase activity, qHTS; Potency, µM, for inactives: largest response in the series, negative = inhibition, actives largely listed as inhibitors; 3.5% of 310,000 active; 4'-phosphopantetheinyl transferase ffp (Bacillus subtilis), Q9F4F7; AID 1490, 2009;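 further: the enzyme is Sfp with the accession as filed and its product quenches rhodamine fluorescence; 0% = enzyme reaction without inhibitor and -100% = no enzyme wells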
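With Hepes-Na pH 7.6 buffer containing 10 mM MgCl2, Sfp (15 nM) modified BHQ-2-YbbR (12.5 uM) using rhodamine-CoA (5 uM). Two reads 30 minutes apart at 525/598 nm yielded each well's rate.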
Starred values were filed as active, the others as inactive; ! = a repeat was not active; [ ] = another dose, or the depositor's remark. The call rests on the fitted dose curve; in most records, active means well fitted curve in the direction sought with a large enough effect; inconclusive means small, poorly fitted or top-dose-only effect, or another doubt; inactive means no such curve, though single readings can be large; an effect the other way counts as inactive or inconclusive. Potency means the concentration at half of the fitted maximal effect.

For Cc1ccc(S(=O)(=O)NN)c(C)c1N1CCCC1=O the results were 12-LOX inh -18.4%, Glioma ERSR ind -3.1%, VDR inhibitor -16.8% and Sfp PPTase inh 56.2µM*.
O=c1c2ccccc2nc(CN2CCOCC2)n1-c1ccccc1F was read as 12-LOX inh 0.0%, G9a inh inconclusive, Glioma ERSR ind -1.6%, VDR inhibitor -20.1% and Sfp PPTase inh 10.7%.
For Cc1oc2cc(OC(=O)N(C)C)ccc2c(=O)c1-c1ccccc1 the results were 12-LOX inh -0.5%.
Clc1ccc(OCCCN2CCCC2)cc1Cl was read as 12-LOX inh -34.8%, G9a inh 10µM*, Glioma ERSR ind 1.3%, VDR inhibitor 0.7% and Sfp PPTase inh 7.5%.
For O=C(COc1ccccc1)N1CCN(CC2CC=CCC2)CC1 (stereo not drawn) the results were 12-LOX inh 0.631µM*, G9a inh 20µM*, Glioma ERSR ind 0.5%, VDR inhibitor 10.4% and Sfp PPTase inh inconclusive.
Screening Cc1ccc2occ(CN3CC4CC(C3)c3cccc(=O)n3C4)c(=O)c2c1 (stereo not drawn) returned 12-LOX inh -17.8%, G9a inh 10.1%, Glioma ERSR ind -2.0%, VDR inhibitor 15.2% and Sfp PPTase inh 2.3%.
For O=C(C[n+]1ccccc1)c1ccc(Cl)cc1 the results were G9a inh 2µM*, Glioma ERSR ind -3.1%, VDR inhibitor -28.0% and Sfp PPTase inh 5.1%.
`Cn1c(O)c(/C=C2\C=c3ccccc3=NC2=O)c(=O)n(C)c1=O` gave 12-LOX inh 2.1%, G9a inh 39.8µM*, Glioma ERSR ind -1.0%, VDR inhibitor 79.4µM* and Sfp PPTase inh 44.7µM*.
`O=C1NC(=O)N(Cc2ccc(F)cc2)C(=O)/C1=C\c1ccc(N2CCCC2)cc1` gave 12-LOX inh 6.0%, G9a inh 44.7µM*, Glioma ERSR ind 0.3%, VDR inhibitor 79.4µM* and Sfp PPTase inh inconclusive.
CN1C(=O)C(=Cc2ccc(N3CCCCC3)o2)C(=O)N(C)C1=S was read as 12-LOX inh 3.4%, Glioma ERSR ind 4.7%, VDR inhibitor 9.1% and Sfp PPTase inh 56.2µM*.
Screening O=C(Nc1cccc(C(=O)Nc2cc(C(=O)Nc3ccc([S+](=O)([O-])[O-])c4cc([S+](=O)([O-])[O-])cc(SOOO)c34)ccc2F)c1)Nc1cccc(C(=O)Nc2cc(C(=O)Nc3ccc([S+](=O)([O-])[O-])c4cc([S+](=O)([O-])[O-])cc([S+](=O)([O-])[O-])c34)ccc2F)c1 returned 12-LOX inh 0.0%, Glioma ERSR ind -2.9%, VDR inhibitor 39.8µM* and Sfp PPTase inh inconclusive.
`Cc1ccc(C)c(CC(=O)N2CCN(Cc3ccccc3)CC(O)C2)c1` (stereo not drawn) gave 12-LOX inh -3.6%.
Screening COc1ccc2c(c1)c(C(=O)OC(C)C(=O)NC(C)(C)C)c(C)n2C1CC1 (stereo not drawn) returned 12-LOX inh -0.6%.
`CCOc1ccc(N2C(=O)NC(=O)/C(=C\c3ccc(N4CCOCC4)cc3C)C2=O)cc1` gave 12-LOX inh inconclusive, G9a inh -14.3%[12.7 µM], Glioma ERSR ind -2.2%, VDR inhibitor inconclusive and Sfp PPTase inh 39.8µM*.
For CCn1c(C2CCNCC2)nn(C)c1=O the results were 12-LOX inh 4.0%.
Screening O=C1NC(=O)[C@]2(Cc3ccccc3N3CCN(c4ccccc4)CC32)C(=O)N1c1ccccc1 (stereo partly drawn) returned 12-LOX inh inconclusive, G9a inh 3.16µM*, Glioma ERSR ind 3.6%, VDR inhibitor -6.1% and Sfp PPTase inh -3.0%.
CN1CCN(Cc2cc(C(C)(C)C)c(O)c(C(C)(C)C)c2)CC1 was read as 12-LOX inh inconclusive, G9a inh 8.91µM*, Glioma ERSR ind -4.9%, VDR inhibitor -29.4% and Sfp PPTase inh -18.4%.
`COc1ccc(C=C2C(=O)N(C)C(=O)N(C)C2=O)cc1CSc1ccccn1` gave 12-LOX inh inconclusive, G9a inh 44.7µM*, Glioma ERSR ind 3.7%, VDR inhibitor 79.4µM* and Sfp PPTase inh 44.7µM*.
Screening COc1ccccc1N1C(=O)NC(=O)/C(=C/c2ccc([N+](=O)[O-])s2)C1=O returned 12-LOX inh inconclusive, G9a inh 8.91µM*, Glioma ERSR ind -4.9%, VDR inhibitor 44.7µM* and Sfp PPTase inh 22.4µM*.
For Cn1c(O)c(C(=NCCN2CCCCC2)c2ccccc2Cl)c(=O)n(C)c1=O the results were 12-LOX inh 0.0%, G9a inh -21.3%, Glioma ERSR ind -0.8%, VDR inhibitor 12.8% and Sfp PPTase inh 7.7%.
Screening CC1CCC(=O)O1 (stereo not drawn) returned 12-LOX inh 3.2%[176 µM].
Brc1ccc2c(c1)C(OC1CN3CCC1CC3)c1ccccc1CS2 (stereo not drawn) was read as 12-LOX inh inconclusive, G9a inh 15.8µM*, Glioma ERSR ind -11.6%, VDR inhibitor -7.2% and Sfp PPTase inh -14.4%.
For CC(C)CCN1CCC2(CNS(=O)(=O)c3cccnc3O2)C1 (stereo not drawn) the results were 12-LOX inh 0.9%[6.33 µM].
Cc1ccc(CC2C(=O)N(C)C(=O)N(C)C2=O)s1 was read as 12-LOX inh inconclusive, G9a inh 7.94µM*, Glioma ERSR ind -1.7%, VDR inhibitor inconclusive and Sfp PPTase inh 35.5µM*.
Screening Cc1ccc(C(=O)N2CCC3(CC2)c2nccn2-c2ccccc2CN3C)c(C)c1 returned 12-LOX inh 6.4%.
For C[Se]C[C@H](N)C(=O)O the results were 12-LOX inh inconclusive, G9a inh 0.631µM*, Glioma ERSR ind 0.6% and VDR inhibitor 7.2%.
For CN1CCC(N2C[C@@H]3C[C@H](C2)c2c(NC(=O)c4ccccn4)ccc(=O)n2C3)CC1 the results were 12-LOX inh 78.0%[176 µM].
`CC(=O)/C=C/c1ccccc1` gave 12-LOX inh 12.9%, Glioma ERSR ind -1.1% and VDR inhibitor -9.2%.
COc1cc2c(cc1OC1CCCC1)NC(=O)C21CCN(Cc2cccc(O)c2)CC1 was read as 12-LOX inh -4.4%[176 µM].
Screening CN1CCC(OC(=O)Cc2ccccc2)CC1 returned 12-LOX inh inconclusive, G9a inh -10.2%, Glioma ERSR ind -1.6%, VDR inhibitor 6.0% and Sfp PPTase inh 15.1%.
